Assay [1] can be described thus: CCTE_Mundy_HCI_Cortical_Synap_Neur_Matur_SynapseCount: CCTE's Synaptogenesis and Neurite Maturation Assay in rat cortical cells for Synapse Count, Mundy Lab (AID 2284218). The method in brief:
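Read-out: synapse number per neuron, automated high-content imaging of fixed cells immunostained for MAP2 and synaptophysin plus Hoechst nuclei. Rat primary cortical cultures, AraC at DIV 5, chemical dosing DIV 7–12. Positive-direction fit relative to DMSO.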

Assay [2] is described as follows: CCTE_Mundy_HCI_Cortical_Synap_Neur_Matur_NeuriteCount: CCTE's Synaptogenesis and Neurite Maturation Assay in rat cortical cells for Neurite Count, Mundy Lab (AID 2284222). A digest of the protocol: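 Primary rat cortical cells were plated, treated with AraC at DIV 5, then exposed to chemicals from DIV 7 through DIV 12. After fixation and immunostaining for MAP2 and synaptophysin, imaging quantified neurites, with DMSO as the negative control.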

The nature of assay [3]: CCTE_Mundy_HCI_Cortical_Synap_Neur_Matur_CellBodySpotCount: CCTE's Synaptogenesis and Neurite Maturation Assay in rat cortical cells for Cell Body Spot Count, Mundy Lab (AID 2284223). The method in brief:
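Primary rat cortical cultures, AraC added at DIV 5; dosed DIV 7 through DIV 12 […]. Fixed, stained for MAP2 and synaptophysin with Hoechst; cell body-associated synaptophysin puncta per neuron counted by high-content imaging, loss vs DMSO.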

Assay [4] can be described thus: CCTE_Mundy_HCI_hNP1_Pro_ResponderAvgInten: CCTE's Proliferation Assay in human neuroprogenitor cells, Mundy Lab (AID 2284224; active means hit-call score of the fitted dose curve at least 0.9, where 1 is the maximum;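 further: human neural progenitor cells hNP1 derived from WA09 embryonic stem cells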). The method in brief:
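Proliferation was scored as BrdU labelling intensity in human neural progenitors derived from WA09 embryonic cells, measured 26.25 hours after chemical dosing. Activity was fitted relative to DMSO.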

A short description of assay [5]: CCTE_Mundy_HCI_hN2_NOG_NeuriteCount: CCTE's Neurite Outgrowth Assay in human hN2 cells for Neurite Count, Mundy Lab (AID 2284219; active means hit-call score of the fitted dose curve at least 0.9, where 1 is the maximum). A digest of the protocol: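 In this morphology assay, hNP1-derived neurons received test chemical 2 h post-plating and were fixed two days later in warm paraformaldehyde/sucrose containing Hoechst 33342. Neurites, labelled by rabbit anti-βIII-tubulin (1:800) and Alexa Fluor-488 (1:500), were counted automatically.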

Assay [6] can be described thus: CCTE_Mundy_HCI_hN2_NOG_NeuriteLength: CCTE's Neurite Outgrowth Assay in human hN2 cells for Neurite Length, Mundy Lab (AID 2284220; active means hit-call score of the fitted dose curve at least 0.9, where 1 is the maximum). The procedure:
CCTE_Mundy_HCI_hN2_NOG is a multiplexed, cell-based-readout assay that uses immature neurons derived from hNP1 neuroprogenitor cells with measurements taken at 50.33 hours after chemical dosing in a microplate: 96-well plate.CCTE_Mundy_HCI_hN2_NOG_NeuriteLength is one of four components of the CCTE_Mundy_HCI_hN2_NOG assay. It measures neurite outgrowth related to neurite length using High Content Imaging of fluorescently labelled markers.[…] Using a type of morphology reporter, loss -of-signal activity can be used to understand developmental effects.
Exposure starts 2 hours post-plating by adding 10 ul of the working solution to 90 ul of media in the wells for a 1/10 dilution. Forty-eight hours after chemical treatment cells are fixed by direct addition of 100 ul of warm (37C) Dulbecco's phosphate buffered saline (DPBS) fixative solution containing 8% paraformaldehyde, 8% sucrose, and 0.1% of 3 mg/ml Hoechst 33342 into each well. Primary antibodies are prepared by dilution in Immunocytochemical Staining Buffer (ISB), 10X Dulbecco's PBS, 0.1% Saponin, 5% Bovine Serum Albumin, 0.5% NaN3 (Sodium Azide) and betaIII-tubulin (rabbit anti-betaIII-tubulin, 1:800) followed by Alexa Fluor-488 secondary (1:500) to label neuronal cell bodies and neurites. A Cellomics ArrayScan VTi HCS Reader is used for automated image acquisition and analysis of neurite outgrowth.

The nature of assay [7]: CCTE_Mundy_HCI_hN2_NOG_NeuronCount: CCTE's Neurite Outgrowth Assay in human hN2 cells for Neuron Count, Mundy Lab (AID 2284221; active means hit-call score of the fitted dose curve at least 0.9, where 1 is the maximum). The method in brief:
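Read-out is the number of betaIII-tubulin-positive neurons imaged by automated high-content analysis, with DMSO as negative control.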

Assay [8] in a line: BSK_BT_PBMCCytotoxicity: PBMC Cytotoxicity Assessment in the BioMAP Diversity Plus: BT Assay (AID 2284225).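 Further: PBMC viability measured by Alamar Blue dye reduction fluorescence.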 The settings on record: primary human B cells with PBMC. The method in brief: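 Primary human co-culture of B cells and PBMC, pre-dosed 1 h then activated with SEB and TSST-1. Cytotoxicity is taken from Alamar Blue dye reduction, added for 6 h at the end of a 90 h incubation.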

Read-out in assay [9]: Secreted IgG (sIgG), gene 3500
Nature of the assay: BSK_BT_sIgG: BioMAP Diversity Plus: BT Assay for Secreted IgG (sIgG) Biomarker Activity (AID 2284226). The settings on record: primary human B cells with PBMC. A digest of the protocol:
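Human B cell/PBMC co-culture; compound exposure 24 h; sIgG by ELISA; gain-of-signal fit vs DMSO baseline.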

Assay [10] in a line: BSK_BT_Bcell_Proliferation: Viability Assessment in the BioMAP Diversity Plus: BT Assay for B cell Proliferation (AID 2284227). The settings on record: primary human B cells with PBMC. A digest of the protocol:
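Read-out is absorbance at 560 nm from sulforhodamine B staining of total protein, reflecting relative cell numbers in a human B cell and PBMC co-culture after 72 h of chemical exposure. Values were referenced to DMSO.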

Structures are written as SMILES. Results filed as inconclusive are left out. Activity calls are given as the source filed them. How the source made its calls, unless noted: active means hit-call score of the fitted dose curve at least 0.9, where 1 is the maximum; inactive means score below 0.9.

In general, AC50 refers to the midpoint of the concentration-response curve, whichever way the signal moves.

With `Cc1nn(C)c(Oc2ccccc2)c1C=NOCc1ccc(C(=O)OC(C)(C)C)cc1`, the AC50 in [1] is 0.0023 µM (active); in assay [2], 0.00454 µM (active); in [3], 0.00403 µM (active); in assay [4], 7.65 µM (active).

Take `CC(C)(c1ccc(O)cc1)c1ccc(O)cc1`: the AC50 in [1] is 50 µM (active); in assay [5], 77.3 µM (active); in [6], 78.8 µM (active); in assay [7], 50 µM (active). Besides, the compound was classed as inactive in assay [3] and in assay [4].

On to `CCCN(CCC)C(=O)SCC`, for which the compound was classed as inactive in assay [1], in [2], in assay [3] and in assay [4].

In the case of `CCC(C)OC(=O)N1CCCCC1CCO` (stereo not given), the result in assay [8], in [9] and in assay [10] was inactive.

For the compound `O=C(O)c1ccccc1`, the compound was called inactive in [1], in assay [5], in assay [6], in [7], in assay [2] and in assay [3].

With `C#CCOC(=O)[C@@H](C)Oc1ccc(Oc2ncc(Cl)cc2F)cc1`, the compound was classed as inactive in [1], in assay [2] and in [3]. In [4], the AC50 is 50 µM (active).

In the case of `CCN(CC)C(=O)c1cccc(C)c1`, the compound was classed as inactive in assay [1], in assay [2], in [3] and in assay [4].

For `CC1(C)C(C=C(Cl)Cl)C1C(=O)OCc1cccc(Oc2ccccc2)c1` (stereo not given), the values for the AC50 in assay [1] and in assay [7] were 9.11 µM (active) and 20.2 µM (active), respectively. The compound was called inactive in assay [5], in [6], in assay [2], in assay [3] and in assay [4].

Regarding `COCCO`, the result in assay [8], in assay [9] and in assay [10] was inactive.

`S=C([S-])NCCNC(=S)[S-].[Mn+2]`: the result in assay [1], in assay [5], in assay [6], in assay [7] and in [3] was inactive.

As to `S=C(S)NCCNC(=S)S.[Mn+2].[S-]C([S-])=NCCN=C([S-])[S-].[Zn+2]`, the result in [1], in [2] and in assay [3] was inactive.

`CSC(=O)c1cccc2nnsc12`: the compound was classed as inactive in assay [1], in assay [2] and in assay [3].

In the case of `N#CSCSc1nc2ccccc2s1`, the AC50 in assay [8] is 3.65 µM (active); in [9], 3.18 µM (active); in assay [10], 5.47 µM (active).

The values above are taken from PubChem BioAssay (EPA / NIEHS).
